According to PubChem BioAssay (EPA / NIEHS):
Active and inactive are the calls of the source. How the source made its calls: active means hit-call score of the fitted dose curve at least 0.9, where 1 is the maximum; inactive means score below 0.9.

How the values were obtained:
[1] = ATG_GRE_CIS: Attagene CIS-FACTORIAL HepG2 Assay for human Glucocorticoid Response Elements (GRE) (AID 2282947); settings: HepG2 GRE cis-reporter, Attagene multiplex mRNA; actives raise or lower the signal
Method in brief: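 Transient MRTU transfection of human HepG2 liver cells; cis-regulated reporters report endogenous factors. 24 h dosing → RNA isolation → RT-PCR → 6-FAM primer extension → HpaI cut → CE fragment analysis. Bidirectional fit, DMSO negative control.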

[2] = ATG_M_32_CIS: Attagene CIS-FACTORIAL HepG2 Assay for M32 Transcription Factor (Internal Marker) (AID 2282949); settings: HepG2 Attagene cis-factorial M32 reporter, mRNA; actives raise or lower the signal;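 further: background control marker of the multiplexed CIS panel rather than a real target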
Method in brief: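 Fluorescent capillary electrophoresis peaks of HpaI-digested, FAM-labelled RT-PCR reporter products give the signal. Source: transiently transfected human liver HepG2 cells, 24 h after chemical dosing; bidirectional fitting against DMSO.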

[3] = ATG_M_06_CIS: Attagene CIS-FACTORIAL HepG2 Assay for M06 Transcription Factor (Internal Marker) (AID 2282950); settings: HepG2 Attagene CIS-FACTORIAL M06 internal marker reporter; actives raise or lower the signal
Method in brief: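 Steps: transfect HepG2 with multiplexed cis-element reporter constructs; dose chemical 24 h; extract RNA with DNase treatment; reverse-transcribe, PCR-amplify, 6-FAM label, HpaI digest; separate fragments by capillary electrophoresis. Activity fitted both directions versus DMSO.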

[4] = target: Hypoxia-inducible factor 1-alpha (Homo sapiens) (UniProt Q16665); assay: ATG_HIF1a_CIS: Attagene CIS-FACTORIAL HepG2 Assay for human Hypoxia Inducible Factor 1 (HIF1A) (AID 2282951); settings: HepG2 Attagene cis-factorial HIF1a reporter transcription; actives raise or lower the signal
Method in brief: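 Activity is fitted in both directions relative to DMSO. Reporter transcripts are read by RT-PCR, fluorescent primer extension and capillary electrophoresis after 24 h chemical treatment. The cells are HepG2 carrying transiently transfected cis-element-driven reporter units responding to endogenous factors.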

[5] = target: Hepatocyte nuclear factor 6 (Homo sapiens) (UniProt Q9UBC0); assay: ATG_HNF6_CIS: Attagene CIS-FACTORIAL HepG2 Assay for human Hepatocyte Nuclear Factor 6 (HNF6) (AID 2282952); settings: HepG2 Attagene cis-factorial HNF6 reporter transcription; actives raise or lower the signal
Method in brief: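 Reporter mRNA induction or loss in HepG2 after 24 h exposure; transient cis-MRTU transfection; fragments quantified by capillary electrophoresis; bidirectional analysis, DMSO as negative control.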

[6] = ATG_MRE_CIS: Attagene CIS-FACTORIAL HepG2 Assay for human Metal Responsive Element (MRE) (AID 2282954); settings: HepG2 MRE cis-reporter transcription, Attagene multiplex; actives raise or lower the signal
Method in brief: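 Transient MRTU transfection of HepG2 (FuGene 6); 24 h dosing; total RNA → oligo(dT) RT, PCR, 6-FAM primer extension, HpaI cut, CE. Bidirectional fit vs DMSO.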

[7] = ATG_PBREM_CIS: Attagene CIS-FACTORIAL HepG2 Assay for human Phenobarbital-responsive Enhancer Module (PBREM) (AID 2282955); settings: HepG2 PBREM cis-reporter, Attagene multiplexed transcription; actives raise or lower the signal
Method in brief: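 Endogenous transcription factor activity was read from reporter transcripts in transiently transfected human HepG2 liver cells after 24 h dosing. RT-PCR products were fluorescently labelled, HpaI-cut and sized by capillary electrophoresis; activity fitted bidirectionally against DMSO baseline.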

[8] = target: Paired box protein Pax-6 (Homo sapiens) (UniProt P26367); assay: ATG_Pax6_CIS: Attagene CIS-FACTORIAL HepG2 Assay for human Paired Box 6 (PAX6) (AID 2282956); settings: HepG2 CIS-FACTORIAL PAX6 reporter transcription, RNA readout; actives raise or lower the signal
Method in brief: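 HepG2 cells transiently transfected with multiplexed cis-promoter reporter units (endogenous TF activity) were dosed for 24 h. Reporter mRNA was quantified by RT-PCR, 6-FAM labeling, HpaI digestion and capillary electrophoresis; bidirectional fitting versus DMSO baseline.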

[9] = ATG_PPRE_CIS: Attagene CIS-FACTORIAL HepG2 Assay for human Peroxisome Proliferator-activated Response Element (PPRE) (AID 2282958); settings: HepG2 PPRE cis-element reporter, Attagene transcription factor profiling; actives raise or lower the signal
Method in brief: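 Endogenous PPRE-driven transcription is measured in HepG2 cells carrying transfected multi-reporter constructs. Reporter transcripts are quantified by RT-PCR, HpaI digestion and capillary electrophoresis 24 h after dosing. DMSO baseline, bidirectional fit.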

[10] = ATG_RORE_CIS: Attagene CIS-FACTORIAL HepG2 Assay for human RAR-related Orphan Receptor Element (RORE) (AID 2282959); settings: HepG2 Attagene cis-factorial RORE reporter, mRNA; actives raise or lower the signal
Method in brief: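 RORE reporter transcripts reflecting endogenous factor activity were read after 24 h compound exposure of transfected HepG2 cells, using reverse transcription, PCR, fluorescent labelling and capillary electrophoresis sizing. Gain or loss fitted against DMSO.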

[11] = ATG_Sox_CIS: Attagene CIS-FACTORIAL HepG2 Assay for human SRY-box transcription factor (SOX) (AID 2282960); settings: HepG2 Attagene cis-factorial SOX reporter, mRNA; actives raise or lower the signal
Method in brief: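 Reporter transcripts, measured by RT-PCR and capillary electrophoresis of labelled fragments, report endogenous SOX transcription factor activity. Transiently transfected human HepG2 cells receive chemical for 24 h; changes in either direction are fitted relative to DMSO.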

[12] = target: Transcription factor Sp1 (Homo sapiens) (UniProt P08047); assay: ATG_Sp1_CIS: Attagene CIS-FACTORIAL HepG2 Assay for human Specificity Protein 1 (Sp1) (AID 2282961); settings: HepG2 Sp1 cis-reporter transcription, actives raise or lower the signal
Method in brief: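 Read-out is reporter transcript level, measured by RT-PCR and fluorescent capillary electrophoresis after 24 h chemical treatment. System: transiently transfected HepG2 cells reporting endogenous transcription factor activity; gain or loss fitted against DMSO baseline.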

[13] = ATG_SREBP_CIS: Attagene CIS-FACTORIAL HepG2 Assay for human Sterol Regulatory Element Binding (SREBP) (AID 2282962); settings: HepG2 Attagene cis-factorial SREBP reporter, mRNA; actives raise or lower the signal
Method in brief: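 HepG2 cells transiently transfected with multiplexed cis-element reporter units report endogenous transcription factor activity. After 24 h of chemical exposure, reporter mRNA was quantified by RT-PCR, 6-FAM labelling, HpaI digestion and capillary electrophoresis; bidirectional fits used DMSO as baseline.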

[14] = target: Signal transducer and activator of transcription 3 (Homo sapiens) (UniProt P40763); assay: ATG_STAT3_CIS: Attagene CIS-FACTORIAL HepG2 Assay for human Signal Transducer and Activator of Transcription 3 (STAT3) (AID 2282963); settings: HepG2, Attagene cis-factorial STAT3 reporter transcription; actives raise or lower the signal
Method in brief: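 Endogenous STAT3-responsive cis-element activity was read in transiently transfected HepG2 cells after 24 h treatment. Reporter transcripts were quantified via RT-PCR and capillary electrophoresis, with DMSO as negative control and bidirectional curve fitting.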

[15] = ATG_TA_CIS: Attagene CIS-FACTORIAL HepG2 Assay for human TA Basal Promoter (AID 2282964); settings: HepG2 Attagene CIS-factorial TA basal promoter reporter; actives raise or lower the signal
Method in brief: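 Steps: transfect HepG2 with MRTUs; dose 24 h; isolate RNA, DNase-treat, reverse-transcribe; PCR and FAM-label reporter cDNA; digest with HpaI 2h at 37 C; run capillary electrophoresis. Activity fitted both directions against DMSO.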

[16] = ATG_TCF_b_cat_CIS: Attagene CIS-FACTORIAL HepG2 Assay for human T-Cell-Factor with beta-catenin (TCF/b-cat) (AID 2282965); settings: HepG2 TCF/beta-catenin cis-reporter transcription, actives raise or lower the signal
Method in brief: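 Endogenous transcription factor activity is captured through cis-promoter reporter constructs transiently introduced into human HepG2 liver cells. Induced reporter mRNA is measured after 24 h and fitted bidirectionally relative to DMSO.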

[17] = target: Heat shock factor protein 1 (Homo sapiens) (UniProt Q00613); assay: ATG_HSE_CIS: Attagene CIS-FACTORIAL HepG2 Assay for human Heat Shock Transcription Factor 1 (HSE) (AID 2282953); settings: HepG2 HSE cis-reporter, Attagene RNA transcription; actives raise or lower the signal
Method in brief: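 Cells were transfected with cis-element-driven reporter constructs, dosed for 24 h, then total RNA was reverse-transcribed and reporter cDNA amplified, FAM-labelled and digested with HpaI. Fragments were resolved by capillary electrophoresis; gain or loss was fitted against DMSO.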

[18] = ATG_PXRE_CIS: Attagene CIS-FACTORIAL HepG2 Assay for human Pregnane X Receptor Element (PXRE) (AID 2282957); settings: HepG2 Attagene CIS-FACTORIAL PXRE reporter, mRNA; actives raise or lower the signal
Method in brief: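 Transiently transfected HepG2 cells were dosed and incubated for 24 h. RNA was then isolated, DNase-treated, reverse-transcribed and reporter sequences amplified. Labeled, HpaI-digested fragments were quantified by capillary electrophoresis against DMSO.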

[19] = ATG_ISRE_CIS: Attagene CIS-FACTORIAL HepG2 Assay for human Interferon Regulatory Factor 1 (IRF1) binding to an Interferon-Stimulated Response Element (ISRE) (AID 2282948); settings: HepG2 ISRE cis-reporter (Attagene), mRNA transcription readout; actives raise or lower the signal
Method in brief: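 HepG2 cells transiently transfected with multiplexed cis-promoter reporter units; after 24 h compound exposure, reporter mRNA quantified by RT-PCR, FAM labelling, HpaI digestion and capillary electrophoresis. Bidirectional fit versus DMSO baseline.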

Measured: AC50

Chain of Paired box protein Pax-6 (Homo sapiens) (P26367 whole entry, looked up): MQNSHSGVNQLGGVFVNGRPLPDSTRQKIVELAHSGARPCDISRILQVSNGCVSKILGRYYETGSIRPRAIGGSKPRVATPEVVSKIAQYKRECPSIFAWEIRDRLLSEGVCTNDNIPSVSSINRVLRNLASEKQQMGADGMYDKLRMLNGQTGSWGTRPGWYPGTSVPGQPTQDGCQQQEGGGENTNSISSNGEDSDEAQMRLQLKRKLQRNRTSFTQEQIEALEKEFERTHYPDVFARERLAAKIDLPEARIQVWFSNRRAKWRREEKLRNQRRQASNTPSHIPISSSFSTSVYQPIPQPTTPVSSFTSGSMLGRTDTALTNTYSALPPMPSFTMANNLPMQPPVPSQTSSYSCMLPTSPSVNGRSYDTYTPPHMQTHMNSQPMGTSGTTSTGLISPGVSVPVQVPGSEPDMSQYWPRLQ
Chain of Hypoxia-inducible factor 1-alpha (Homo sapiens) (Q16665 whole entry, looked up): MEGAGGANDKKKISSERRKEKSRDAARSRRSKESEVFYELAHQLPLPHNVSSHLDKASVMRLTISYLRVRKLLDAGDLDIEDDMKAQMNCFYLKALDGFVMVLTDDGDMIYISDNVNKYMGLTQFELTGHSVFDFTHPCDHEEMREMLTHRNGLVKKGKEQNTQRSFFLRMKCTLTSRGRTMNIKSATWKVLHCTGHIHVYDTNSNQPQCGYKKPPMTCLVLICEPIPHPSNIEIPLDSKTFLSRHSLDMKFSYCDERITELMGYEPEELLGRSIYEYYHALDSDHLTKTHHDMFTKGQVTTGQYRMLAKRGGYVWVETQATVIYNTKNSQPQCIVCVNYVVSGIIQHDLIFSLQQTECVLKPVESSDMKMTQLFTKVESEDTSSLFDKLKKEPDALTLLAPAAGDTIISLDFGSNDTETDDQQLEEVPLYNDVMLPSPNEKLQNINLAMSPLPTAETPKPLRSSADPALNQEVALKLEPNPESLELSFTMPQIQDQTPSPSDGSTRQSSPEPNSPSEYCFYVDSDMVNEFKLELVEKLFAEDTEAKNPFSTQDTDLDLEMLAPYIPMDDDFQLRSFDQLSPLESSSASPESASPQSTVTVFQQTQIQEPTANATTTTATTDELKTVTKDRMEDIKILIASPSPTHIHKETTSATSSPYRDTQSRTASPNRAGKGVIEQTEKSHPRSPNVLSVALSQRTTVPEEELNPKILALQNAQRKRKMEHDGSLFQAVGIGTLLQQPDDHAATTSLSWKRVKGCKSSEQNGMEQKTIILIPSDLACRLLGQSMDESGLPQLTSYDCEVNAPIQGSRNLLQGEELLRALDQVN
Chain of Hepatocyte nuclear factor 6 (Homo sapiens) (Q9UBC0 whole entry, looked up, the tested form may be a part): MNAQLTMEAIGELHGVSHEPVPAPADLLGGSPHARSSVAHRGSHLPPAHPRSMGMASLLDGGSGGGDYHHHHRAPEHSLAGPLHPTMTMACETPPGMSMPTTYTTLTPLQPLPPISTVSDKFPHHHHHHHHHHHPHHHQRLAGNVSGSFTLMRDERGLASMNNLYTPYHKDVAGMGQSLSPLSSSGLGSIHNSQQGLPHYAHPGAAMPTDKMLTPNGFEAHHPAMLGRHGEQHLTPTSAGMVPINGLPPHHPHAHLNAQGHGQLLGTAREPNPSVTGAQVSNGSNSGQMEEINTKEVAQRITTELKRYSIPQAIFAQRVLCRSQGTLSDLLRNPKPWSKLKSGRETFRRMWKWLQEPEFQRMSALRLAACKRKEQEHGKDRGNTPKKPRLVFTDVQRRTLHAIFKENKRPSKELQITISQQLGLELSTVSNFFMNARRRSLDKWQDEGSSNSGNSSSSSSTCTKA
Chain of Transcription factor Sp1 (Homo sapiens) (P08047 whole entry, looked up): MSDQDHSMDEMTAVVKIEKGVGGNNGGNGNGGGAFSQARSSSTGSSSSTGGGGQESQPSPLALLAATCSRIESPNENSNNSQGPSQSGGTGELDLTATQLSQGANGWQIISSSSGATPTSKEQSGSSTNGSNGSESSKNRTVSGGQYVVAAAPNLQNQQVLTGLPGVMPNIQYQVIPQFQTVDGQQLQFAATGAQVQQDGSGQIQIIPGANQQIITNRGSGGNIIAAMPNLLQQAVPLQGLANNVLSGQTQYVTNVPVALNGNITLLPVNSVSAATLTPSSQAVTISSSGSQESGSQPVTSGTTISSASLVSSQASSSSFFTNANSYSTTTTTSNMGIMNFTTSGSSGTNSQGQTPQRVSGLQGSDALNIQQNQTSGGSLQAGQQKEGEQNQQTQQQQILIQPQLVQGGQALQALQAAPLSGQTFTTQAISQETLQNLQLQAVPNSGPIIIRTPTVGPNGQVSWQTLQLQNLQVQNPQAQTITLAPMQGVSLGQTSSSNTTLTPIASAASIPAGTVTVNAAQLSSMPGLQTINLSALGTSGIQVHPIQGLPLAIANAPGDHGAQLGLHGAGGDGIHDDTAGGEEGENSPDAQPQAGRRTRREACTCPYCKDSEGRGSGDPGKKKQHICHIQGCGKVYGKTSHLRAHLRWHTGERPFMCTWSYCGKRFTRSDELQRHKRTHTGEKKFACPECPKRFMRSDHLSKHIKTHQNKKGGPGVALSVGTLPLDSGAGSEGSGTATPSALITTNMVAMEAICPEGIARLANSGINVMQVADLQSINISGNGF
Chain of Signal transducer and activator of transcription 3 (Homo sapiens) (P40763 whole entry, looked up): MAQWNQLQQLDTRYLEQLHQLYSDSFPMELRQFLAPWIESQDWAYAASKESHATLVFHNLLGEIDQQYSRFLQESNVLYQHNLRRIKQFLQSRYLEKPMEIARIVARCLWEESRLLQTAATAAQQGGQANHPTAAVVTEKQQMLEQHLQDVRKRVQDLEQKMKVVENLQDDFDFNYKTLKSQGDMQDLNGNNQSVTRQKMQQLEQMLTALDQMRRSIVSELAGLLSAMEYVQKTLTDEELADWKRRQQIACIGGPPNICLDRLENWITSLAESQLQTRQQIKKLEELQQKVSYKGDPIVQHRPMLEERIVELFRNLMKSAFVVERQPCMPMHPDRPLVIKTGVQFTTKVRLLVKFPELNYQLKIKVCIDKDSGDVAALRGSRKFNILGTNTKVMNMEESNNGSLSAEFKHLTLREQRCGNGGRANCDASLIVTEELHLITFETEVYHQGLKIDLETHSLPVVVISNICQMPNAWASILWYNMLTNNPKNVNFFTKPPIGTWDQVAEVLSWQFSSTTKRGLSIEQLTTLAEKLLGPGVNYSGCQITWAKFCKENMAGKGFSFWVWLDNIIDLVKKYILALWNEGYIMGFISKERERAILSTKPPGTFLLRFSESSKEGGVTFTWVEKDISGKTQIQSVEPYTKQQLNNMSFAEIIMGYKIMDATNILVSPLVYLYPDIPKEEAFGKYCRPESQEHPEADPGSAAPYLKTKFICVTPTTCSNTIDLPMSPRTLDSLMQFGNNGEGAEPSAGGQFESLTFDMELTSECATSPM
Chain of Heat shock factor protein 1 (Homo sapiens) (Q00613 whole entry, looked up, the tested form may be a part): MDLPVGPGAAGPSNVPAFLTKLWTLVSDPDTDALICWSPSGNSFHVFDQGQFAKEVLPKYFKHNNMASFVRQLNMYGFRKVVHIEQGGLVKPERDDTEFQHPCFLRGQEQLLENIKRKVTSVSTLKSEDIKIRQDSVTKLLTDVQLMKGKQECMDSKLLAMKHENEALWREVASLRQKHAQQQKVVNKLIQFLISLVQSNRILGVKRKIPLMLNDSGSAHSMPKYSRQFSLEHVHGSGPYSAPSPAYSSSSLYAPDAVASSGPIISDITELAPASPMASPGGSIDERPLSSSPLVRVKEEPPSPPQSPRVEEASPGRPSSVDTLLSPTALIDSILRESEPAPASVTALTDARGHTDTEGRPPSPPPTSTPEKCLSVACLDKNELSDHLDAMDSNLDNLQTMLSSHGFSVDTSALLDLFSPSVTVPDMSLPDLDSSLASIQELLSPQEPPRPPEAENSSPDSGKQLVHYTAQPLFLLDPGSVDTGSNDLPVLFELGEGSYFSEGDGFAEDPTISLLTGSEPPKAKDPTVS

Cc1ccc2ccccc2n1
inactive: [1] | [2] | [3] | [4] | [5] | [6] | [7] | [8] | [9] | [10] | [11] | [12] | [13] | [14] | [15] | [16]

CNCCCC12CCC(c3ccccc31)c1ccccc12
active: [6] 16.6 µM | [8] 17.4 µM | [16] 18.5 µM
inactive: [1] | [2] | [3] | [5] | [17] | [7] | [18] | [9] | [11] | [12] | [13] | [14] | [15]

O=C1CCCCCCCCCCCCCCO1
inactive: [1] | [2] | [3] | [4] | [5] | [17] | [6] | [8] | [18] | [9] | [10] | [11] | [12] | [13] | [14] | [15] | [16]

CCCCCNCCCCC
active: [18] 59.4 µM
inactive: [19] | [2] | [3] | [4] | [5] | [17] | [6] | [7] | [8] | [9] | [10] | [11] | [12] | [13] | [14] | [15] | [16]

O=C[C@@H](O)[C@H](O)[C@H](O)CO
inactive: [19] | [2] | [3] | [4] | [5] | [17] | [6] | [7] | [8] | [18] | [9] | [10] | [11] | [12] | [13] | [14] | [15] | [16]

NCCCCCCN
inactive: [19] | [2] | [3] | [4] | [5] | [17] | [6] | [8] | [18] | [9] | [10] | [11] | [12] | [13] | [14] | [15] | [16]

CSc1nc(NC2CC2)nc(NC(C)(C)C)n1
inactive: [19] | [2] | [3] | [4] | [5] | [17] | [7] | [8] | [10] | [11] | [12] | [13] | [14] | [15]
active: [6] 65.7 µM | [18] 0.911 µM | [9] 100 µM | [16] 51.7 µM

O=C(COc1ccc(Cl)cc1)N1CCN(Cc2ccc3c(c2)OCO3)CC1
active: [19] 58 µM | [4] 19.8 µM | [17] 151 µM | [6] 74.6 µM | [8] 57.7 µM | [13] 27.1 µM
inactive: [2] | [3] | [5] | [7] | [10] | [11] | [12] | [14] | [15] | [16]

CCCCCCCCCCCCCCCC(=O)OC[C@H](O)[C@H]1OC(=O)C(O)=C1O
inactive: [19] | [2] | [3] | [5] | [6] | [8] | [9] | [10] | [12] | [15]
active: [4] 131 µM | [17] 24.1 µM | [7] 71.7 µM | [18] 38.2 µM | [11] 150 µM | [13] 100 µM | [16] 168 µM

COc1ccc(O)cc1
inactive: [1] | [2] | [3] | [4] | [5] | [17] | [6] | [8] | [9] | [11] | [12] | [13] | [14] | [16]
active: [18] 57.5 µM

COC(C)CCO (stereo not drawn)
inactive: [19] | [2] | [3] | [4] | [5] | [17] | [6] | [7] | [8] | [10] | [11] | [12] | [13] | [14] | [15]
active: [18] 26.6 µM

CC(=O)C(=O)O
inactive: [19] | [2] | [3] | [5] | [17] | [6] | [7] | [8] | [18] | [9] | [10] | [11] | [12] | [13] | [14] | [16]
active: [4] 33.9 µM

COc1nc(C)nc(N)n1
inactive: [1] | [2] | [3] | [5] | [17] | [6] | [8] | [9] | [10] | [11] | [12] | [13] | [14] | [16]

CC1(C)C(=O)N(Br)C(=O)N1Cl
active: [18] 67.5 µM
inactive: [19] | [2] | [3] | [4] | [5] | [17] | [6] | [7] | [8] | [9] | [10] | [11] | [12] | [13] | [14] | [15] | [16]

C=CCOc1nc(OCC=C)nc(OCC=C)n1
active: [18] 17.2 µM
inactive: [1] | [2] | [3] | [4] | [17] | [6] | [8] | [9] | [10] | [11] | [12] | [14] | [15] | [16]
